Nine compounds from PubChem BioAssay (EPA / NIEHS) can be followed below.

Inconclusive results are not listed. Activity calls are given as the source filed them. The calls were made as follows: active = hit-call score of the fitted dose curve at least 0.9, where 1 is the maximum; inconclusive = response in the unintended direction; inactive = score below 0.9.

Chain of rat Neonicotinoid receptor (NNR), Chrna7 (gene 25302) (Q05941 whole entry, looked up): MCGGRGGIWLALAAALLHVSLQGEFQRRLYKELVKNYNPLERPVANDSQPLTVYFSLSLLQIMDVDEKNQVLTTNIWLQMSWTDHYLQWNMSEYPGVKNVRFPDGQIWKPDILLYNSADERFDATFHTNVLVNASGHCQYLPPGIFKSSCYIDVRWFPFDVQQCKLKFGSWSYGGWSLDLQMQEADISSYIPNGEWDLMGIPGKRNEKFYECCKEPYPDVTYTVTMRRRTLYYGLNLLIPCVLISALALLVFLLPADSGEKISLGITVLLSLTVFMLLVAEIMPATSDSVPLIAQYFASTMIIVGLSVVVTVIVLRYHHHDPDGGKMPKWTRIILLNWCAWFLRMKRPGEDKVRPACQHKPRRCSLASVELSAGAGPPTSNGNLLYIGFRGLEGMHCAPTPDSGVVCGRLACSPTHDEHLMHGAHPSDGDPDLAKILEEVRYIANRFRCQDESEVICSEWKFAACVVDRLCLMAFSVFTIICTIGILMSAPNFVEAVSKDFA
Chain of rat Somatostatin Receptor (SST), Sstr1 (gene 25033) (P28646 whole entry, looked up): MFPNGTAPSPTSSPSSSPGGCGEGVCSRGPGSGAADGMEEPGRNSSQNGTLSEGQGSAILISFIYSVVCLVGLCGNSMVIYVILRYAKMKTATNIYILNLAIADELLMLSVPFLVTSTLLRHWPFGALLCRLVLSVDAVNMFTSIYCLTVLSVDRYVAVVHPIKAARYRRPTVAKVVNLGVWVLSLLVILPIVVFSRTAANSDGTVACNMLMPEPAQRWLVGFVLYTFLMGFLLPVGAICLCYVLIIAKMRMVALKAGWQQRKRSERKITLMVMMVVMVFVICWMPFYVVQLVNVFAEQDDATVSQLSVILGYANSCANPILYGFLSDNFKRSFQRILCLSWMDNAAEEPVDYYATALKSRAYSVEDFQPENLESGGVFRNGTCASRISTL

The first experiment deals with rat Somatostatin Receptor (SST), Sstr1 (gene 25033) (UniProt P28646). Kind of experiment: NVS_GPCR_rSST: NovaScreen (NVS) G Protein-Coupled Receptor Assay for rat Somatostatin Receptor (SST) (AID 2283314). As to the method:
NVS_GPCR_rSST is a biochemical, single-readout assay that uses extracted gene-proteins from Rat forebrain membranes in a tissue-based cell-free assay. Measurements were taken 1 hour after chemical dosing in a 96-well plate.NVS_GPCR_rSST is one of one assay component(s) measured or calculated from the NVS_GPCR_rSST assay. It is designed to make measurements of radioligand binding, a form of binding reporter, as detected with scintillation counting signals by Filter-based radiodetection technology.Data from the assay component NVS_GPCR_rSST was analyzed into 1 assay endpoint. This assay endpoint, NVS_GPCR_rSST, was analyzed in the positive analysis fitting direction relative to DMSO as the negative control and baseline of activity. Using a type of binding reporter, loss-of-signal activity can be used to understand changes in the binding as they relate to the gene Sstr1. Furthermore, this assay endpoint can be referred to as a primary readout, because the performed assay has only produced 1 assay endpoint. To generalize the intended target to other relatable targets, this assay endpoint is annotated to the gpcr intended target family, where the subfamily is rhodopsin-like receptor.
Binding assays used specific radioligands (tritiated, iodinated) with non-radioactive competitive displacement ligands in agonist or antagonist protocols (as indicated) and various reference compounds and inhibitors to titrate specific binding to receptors and transporters. Most enzyme assays (CYPs, kinases, phosphatases, proteases, HDACs) used recombinant protein and specific substrates (fluorescence mostly, some colorimetric and radioactive) and inhibitors, followed by a biochemical separation of substrate and product. All assays for the biochemical HTS were initially run in duplicate at a single concentration (10 uM for CYP450 assays and 25 uM for all others). Assay-chemical combinations meeting a pre-defined threshold (e.g., 30% inhibition and other criteria defined below) were then run in singleton concentration-response format with maximum concentration of 20 uM for CYPs and 50 uM for all others. Each assay was run with positive and negative controls, and concurrent controls on every plate. The follow-up (secondary) screen tested active chemical-pairs in concentration series, as well as a few additional assays not tested in the primary screen, some selected negative inactives, and several cases re-run in the concentration series for confirmatory purposes.
A word on the AC50: it is the concentration at which the activity in the assay is half-maximal. For the compound `Oc1cc(Cl)ccc1Oc1ccc(Cl)cc1Cl`, the AC50 was 18.7 µM (active).

With `CC[C@H](C)[C@H]1O[C@]2(C=C[C@@H]1C)C[C@@H]1C[C@@H](C/C=C(\C)[C@@H](O[C@H]3C[C@H](OC)[C@@H](O[C@H]4C[C@H](OC)[C@@H](O)[C@H](C)O4)[C@H](C)O3)[C@@H](C)/C=C/C=C3\CO[C@@H]4[C@H](O)C(C)=C[C@@H](C(=O)O1)[C@]34O)O2` (tested in a mixture with another compound), the outcome was inactive.

`Oc1ccc(Cl)cc1Cc1ccccc1`: the AC50 is 25.2 µM (active).

Take `O=S(=O)(O)C(F)(F)C(F)(F)C(F)(F)C(F)(F)C(F)(F)C(F)(F)C(F)(F)C(F)(F)F`: the result was inactive.

A further experiment addresses rat Neonicotinoid receptor (NNR), Chrna7 (gene 25302) (UniProt Q05941). As to the kind of experiment: NVS_LGIC_rNNR_BungSens: NovaScreen (NVS) Ligand-Gated Ion Channel Assay for rat Neonicotinoid receptor (NNR) (AID 2283315). The essentials:
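Rat cortical membrane preparation incubated 2.5 h with tritiated or iodinated radioligand and test chemical. Bound radioactivity was filtered and counted by scintillation, and displacement was analysed against DMSO.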
In the case of `CCOC1Oc2ccc(OS(C)(=O)=O)cc2C1(C)C` (centres undefined), the result was inactive.

For the compound `O=[N+]([O-])/N=C1\NCCN1Cc1ccc(Cl)nc1`, the AC50 was 10.9 µM (active).

Turning to `COP(=S)(OC)Oc1ccc([N+](=O)[O-])cc1`, the compound was classed as inactive.

For the compound `C[C@H]1[C@H](c2ccc(Cl)cc2)SC(=O)N1C(=O)NC1CCCCC1`, the outcome was inactive.

Consider `COP(=S)(OC)Oc1ccc(SC)c(C)c1`, for which the outcome was inactive.
